# The entries come from a sample that favours hits as a whole.
# HT1080 IDH1KD tx – toxicity to HT-1080 IDH1 knockdown cells (counter line). 360,000 compounds, 2% hits. Potency, µM (series often up to 46.1 µM), hits mostly cytotoxic. AID 686971. HT-1080 IDH1 knockdown viability, ATP luminescence, 48 h
#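 Assay cells: HT-1080 with IDH1 knockdown, 750 per well, RPMI/5% FBS. Exposure: 48 h at 37 °C following 2 h pre-incubation. Read: CellTiter-Glo luminescence; fitted concentration-response, curve class assigned.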
# 12-LOX inh – ALOX12 (human) lipoxygenase inhibition; AID 1671190; P18054; purified 12hLO, xylenol orange hydroperoxide absorbance; Potency, µM (highest dose often 108 µM), most hits filed as inhibitors; 580,000 compounds, 1.1% hits
# Target sequence (P18054 whole entry, looked up): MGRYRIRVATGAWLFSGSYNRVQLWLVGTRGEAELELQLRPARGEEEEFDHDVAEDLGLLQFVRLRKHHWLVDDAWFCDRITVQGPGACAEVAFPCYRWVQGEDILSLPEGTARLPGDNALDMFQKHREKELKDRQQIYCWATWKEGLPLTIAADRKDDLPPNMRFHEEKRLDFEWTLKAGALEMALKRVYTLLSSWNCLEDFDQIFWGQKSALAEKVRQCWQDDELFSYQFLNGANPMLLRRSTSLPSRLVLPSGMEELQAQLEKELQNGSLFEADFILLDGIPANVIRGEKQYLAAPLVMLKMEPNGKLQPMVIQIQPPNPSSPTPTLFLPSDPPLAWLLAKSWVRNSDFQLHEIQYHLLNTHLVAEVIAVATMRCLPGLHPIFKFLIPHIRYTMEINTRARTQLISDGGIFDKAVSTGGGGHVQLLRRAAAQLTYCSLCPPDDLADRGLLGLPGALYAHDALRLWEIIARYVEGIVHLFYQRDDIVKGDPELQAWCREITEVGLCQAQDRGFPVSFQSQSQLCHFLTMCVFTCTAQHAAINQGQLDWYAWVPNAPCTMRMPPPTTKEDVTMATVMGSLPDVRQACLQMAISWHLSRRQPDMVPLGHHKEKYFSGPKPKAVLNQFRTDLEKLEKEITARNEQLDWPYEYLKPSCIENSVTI
#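 Purified human 12hLO at 150 nM in 25 mM Hepes, 0.01% Triton X-100, pH 7.0, preincubated 15 min at room temperature with compound. Reaction started with 40 uM arachidonic acid, 30 min at room temperature. Hydroperoxide measured by Fe-xylenol orange, 573/405 nm absorbance ratio.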
# TDP1 cell noCPT – qHTS for Inhibitors of human tyrosyl-DNA phosphodiesterase 1 (TDP1): qHTS in cells in absence of CPT. Potency, µM (titrated, usually from 46.2 µM), usual class: inhibitors. AID 686978, 2013. DT40 Tdp1-/- hTDP1 cells, no CPT, ATP luminescence, 48 h. 420,000 compounds, 15% hits; note: nearly all actives have a fitted effect of over 55% in size
#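 Growth of hTDP1-complemented DT40 Tdp1-knockout cells is measured by ATP luminescence after at least 48 hr compound exposure at 37 °C, with DMSO substituting for the 20 nM CPT used in the parallel screen.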
# HT1080NT lethal – kills 2HG-producing HT-1080-NT fibrosarcoma cells. HT-1080-NT fibrosarcoma viability, CellTiter-Glo ATP luminescence, 48 h. Potency, µM (doses to about 46.1 µM), hits mostly cytotoxic. 360,000 compounds, 1.6% hits. AID 686970;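 note: NT is the 2HG producing partner of a matched IDH1 knockdown line; nearly all actives have a fitted effect of over 55% in size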
#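 750 cells/well, RPMI + 5% FBS; 2 h settle, compound pin-transfer, 48 h at 37 degrees C. CellTiter-Glo 10 min RT, luminescence. Normalized to DMSO and media-only wells.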
# IL1B secr inh – inhibitors of inflammasome signaling (IL-1 beta secretion) | activity change, % at 57.5 µM | AID 743279 | THP-1 LPS/ATP IL-1B secretion, AlphaLISA, 16 h; stronger effect = lower value | 360,000 compounds, 4.7% hits; in the data active = activity change below about -50%; inconclusive = mostly about -30% to -49%
#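 THP-1 cells pretreated 1 hr with compounds (up to 57.5 uM final), then stimulated with LPS (250 ng/mL final) plus ATP (1.25 mM final); secreted IL-1B measured by AlphaLISA after 16 hr, decreased signal indicating inhibition.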
# TDP1 cell CPT – growth inhibition of DT40 Tdp1-/-;hTDP1 cells with camptothecin (screen for TDP1 inhibitors). 420,000 compounds, 12% hits. Potency, µM (series often up to 46.2 µM), hits mostly inhibitors. chicken DT40 Tdp1-/-;hTDP1 cells + 20 nM CPT, ATP luminescence, 48 h; note: nearly all actives have a fitted effect of over 55% in size
#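 Chicken DT40 Tdp1-/- cells complemented with human TDP1, 400 cells/well, exposed to compounds plus 20 nM camptothecin for at least 48 h at 37 C; viability read as ATP content by CellTiter-Glo luminescence.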
# A number is an active result; . = inactive; ? = inconclusive; / = not tested or not shown; [ ] = remark or other dose. Unless noted, calls come from the whole dose curve; as a rule, active = well fitted curve in the direction sought with a large enough effect; inconclusive = small, poorly fitted or top-dose-only effect, or another doubt; inactive = no such curve, though single readings can be large; an effect the other way counts as inactive or inconclusive.
SMILES,HT1080 IDH1KD tx,12-LOX inh,TDP1 cell noCPT,HT1080NT lethal,IL1B secr inh,TDP1 cell CPT
CCOC(=O)Cc1c(C)nc2c(-c3ccc(Cl)cc3)c(C(F)(F)F)nn2c1C,/,.,23µM,/,/,23µM
CC(C)(CN(CCO)CCO)NS(=O)(=O)c1ccccc1,/,.,/,/,/,/
CC1CCN(S(=O)(=O)c2ccc3c(c2)C(C)(C)C(=O)N3CC(=O)NCc2ccco2)CC1,/,.,/,/,/,/
CC(=O)N1c2ccc(S(=O)(=O)N3CCC(C(=O)Nc4cc(C)cc(C)c4)CC3)cc2CC1C (configuration not stated),.,.,?,.,.,?
COc1cc(/C=C2\C(C)=C(C#N)c3nc(N)c(C#N)c(C)c32)ccc1OCC(=O)O,.,?,?,.,.,23µM
COc1ccc(OC)c(Nc2nc(-c3sc(NC(=O)CC(C)C)nc3C)cs2)c1,?,?,16µM,.,.,15µM
COc1ccc(C(=O)N2CCc3cc(OC)c(OC)cc3C2c2cccc([N+](=O)[O-])c2)cc1OC (configuration not stated),.,.,18µM,.,?,?
Cc1ccc(/C=N/Nc2nc(C(C)(C)C)cs2)o1,.,.,?,.,?,.
Cc1cccc(C)c1NC(=O)C(c1ccnc2ccccc12)n1c(=O)c(-c2ccco2)nc2ccccc21 (configuration not stated),.,?,16µM,.,.,?
COCCNC(=O)[C@@H]1C[C@H](Oc2cccnc2)CN1C(=O)c1cc2ccc(OC)cc2[nH]1,/,.,/,/,/,/
COc1ccccc1NC(=S)NCc1ccccn1,.,.,4.1µM,.,.,2.3µM
COc1ccc(N2CCN(C(c3cccc(OC)c3OC)c3nnnn3C3CCCC3)CC2)cc1 (configuration not stated),.,?,?,.,?,?
Cc1cccc(-c2ocnc2C(=O)Nc2ccc(C)c(Cl)c2)c1,/,.,/,/,/,/
CCCC(=O)N1CCCC(c2nc(-c3cccc(OC)c3)no2)C1 (configuration not stated),.,.,?,.,.,?
CN(Cc1cccc(-n2cccn2)c1)Cc1cn(C)nc1-c1ccccc1F,.,.,?,.,.,?
CCCNC(=O)CN1C(=O)c2c(c3ccccc3n2C)C1c1ccc(OC)cc1 (configuration not stated),/,.,13µM,/,/,?
O=C1N=C(N2CCCCC2)S/C1=C\c1ccccc1F,.,.,?,.,-64.3,.
O=C(CCl)NNC(=O)c1c(O)c2ccccc2[nH]c1=O,15µM,.,5.2µM,12µM,-102,4.6µM
CCOc1ccccc1NC(=O)CCSc1nc2n[nH]c(C)c2c(=N)n1-c1ccccc1Cl,?,.,?,?,.,?
COc1ccc(-c2csc(N(CC3CCCO3)C(=O)c3ccccc3)n2)cc1 (configuration not stated),.,.,?,.,.,?
CCN(CC)c1nc2ccccc2nc1C(=O)Nc1ccc(F)c(Cl)c1,/,.,/,/,/,/
O=C(c1ccc(Br)cc1)c1cc2ccc(O)cc2oc1=O,.,.,16.4µM,.,.,?
COc1ccc(NC(=O)CC2C(=O)NCCN2C(=O)Nc2ccc(C(F)(F)F)cc2)cc1 (configuration not stated),?,?,.,?,-79,.
Cc1ccc(C)c(NC(=O)C(C)SC(c2ccccc2)c2ccccc2)c1 (configuration not stated),/,.,/,/,/,/
CNC(=O)c1[nH]cnc1C(=O)Nc1cccc(C)c1,.,.,.,.,.,.
SMILES,HT1080 IDH1KD tx,12-LOX inh,TDP1 cell noCPT,HT1080NT lethal,IL1B secr inh,TDP1 cell CPT
CCOC(=O)[C@]12CCC=C1N(Cc1ccc(Cl)cc1Cl)C(=O)[C@H](CC(=O)NCc1ccc(C)o1)C2,?,?,18.4µM,?,/,?
OC(c1cccc(Cl)c1)c1ncc(-c2ccc(Oc3ccccc3)cc2)[nH]1 (configuration not stated),?,?,?,?,-52,?
Cc1ncc2c(c1CNC(=O)/C=C/c1cccs1)CCN(C(=O)C1CC(=O)OC13CCCCC3)C2 (configuration not stated),/,.,.,/,/,.[9.04 µM]
CCOCCN1CCN(c2c(C)c(C)nc3cc(-c4cc(OC)cc(OC)c4)nn23)CC1,.,.,26µM,?,?,?
Cn1nc(C2CCN(C(=O)c3ccc4ncccc4c3)CC2)c2c1CCOC2,/,.,/,/,/,/
O=S(=O)(c1ccccc1C(F)(F)F)N1CCN(c2nc(-c3ccccc3)nc3ccccc23)CC1,/,/,13µM,/,/,?
O=c1c2c([N+](=O)[O-])cc([N+](=O)[O-])cc2sn1Cc1ccccc1,?,0.79µM,5.2µM,?,-105,5.2µM
NC(N)=Nc1nc2ccc([N+](=O)[O-])cc2[nH]1,.,.,29.1µM,.,?,.
CCOP(=O)(OCC)c1nc(-c2ccco2)oc1NCc1ccccc1Cl,/,.,/,/,/,/
C/C(=C(\CCOC(=O)c1ccccc1)SS/C(CCOC(=O)c1ccccc1)=C(/C)N(C=O)Cc1cnc(C)nc1N)N(C=O)Cc1cnc(C)nc1N,/,/,?,/,/,26.6µM
CC(=O)Nc1ccc(S(=O)(=O)NC2C3(C)CCC(C3)C2(C)C)cc1 (configuration not stated),.,3.2µM,.,.,.,.
CC1=C(C(=O)N(C(C)C)C(C)C)CC(CC(=O)NC(c2ccccc2)c2ccccc2)C(=O)N1Cc1ccc(C(C)(C)C)cc1 (configuration not stated),?,.,?,?,-59.4,?
NC(=O)COc1ccc(C(=O)/C=C2/C(=O)Nc3ccccc32)cc1,?,.,2.91µM,.,-100.5,7.31µM
CONC(=O)Cn1c2ccccc2c(=O)c2ccccc21,/,.,/,/,/,/
N#Cc1cccc(S(=O)(=O)N2CCCCC2C(=O)N2CCCC2)c1 (configuration not stated),/,.,/,/,/,/
CC1(C)O[C@@H]2[C@H](O1)[C@@H](CO)O[C@H]2n1cnc2c(=O)[nH]cnc21,.,.,.,?,.,29.1µM
COc1ccccc1-c1nnc(NC(=O)c2ccc(S(=O)(=O)N(C)C)cc2)o1,?,.,23.1µM,.,.,?
O=C(c1cc(C2CC2)nc2onc(C3CCCN3)c12)N1CCC(F)CC1 (configuration not stated),/,.[6.33 µM],/,/,/,/

# Compound activity deposited in PubChem by National Center for Advancing Translational Sciences (NCATS).
